Only some compounds are listed: those with a hit (about 19% of all), similar ones and a draw of the others.
DT40 TDP1 no CPT: qHTS for Inhibitors of human tyrosyl-DNA phosphodiesterase 1 (TDP1): qHTS in cells in absence of CPT; DT40 Tdp1-/- hTDP1 cells, no CPT, ATP luminescence, 48 h; Potency, µM (series often up to 46.2 µM), inactives show at the highest dose activity change, negative = growth inhibition, usual class: inhibitors; 420,000 tested, 15% active; AID 686978, 2013; note: nearly all actives have a fitted effect of over 55% in size
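Luminescent ATP content (CellTiter-Glo) served as the growth readout. Knockout chicken DT40 cells expressing human TDP1 were exposed to compounds without camptothecin for a minimum 48 hr at 37 °C.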
KB-V1 cytotox: qHTS assay for MDR1-selective chemotherapeutics: Primary screen using the drug-selected MDR subline cells KB-V1. KB-V1 MDR cells viability, CellTiter-Glo, 72 h. Potency, µM (top dose mostly 46.1 µM), hits mostly cytotoxic. 400,000 tested, 3.4% active; note: nearly all actives have a fitted effect of over 60% in size
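Cells of the MDR subline KB-V1 are plated, dosed with compound at multiple concentrations, and incubated 72 h at 37 degrees C; CellTiter-Glo is then added and luminescence read after 10 min.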
KB-3-1 tox: qHTS assay for MDR1-selective chemotherapeutics: Primary screen using the parental adenocarcinoma cell KB-3-1 | 400,000 tested, 1.4% active | AID 1347075, 2019 | Potency, µM (doses to about 46.1 µM), usual class: cytotoxic | KB-3-1 viability, CellTiter-Glo ATP luminescence, 72 h; note: nearly all actives have a fitted effect of over 60% in size
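Viability of parental KB-3-1 cells, measured by CellTiter-Glo luminescence, followed a 72 h incubation at 37 °C with pinned compounds in phenol-red-free DMEM containing 10% FBS.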
HT1080-NT tox: qHTS for induction of synthetic lethality in tumor cells producing 2HG: qHTS for the HT-1080-NT fibrosarcoma cell line; HT-1080-NT fibrosarcoma viability, CellTiter-Glo ATP luminescence, 48 h; Potency, µM (series often up to 46.1 µM), inactives show at the top dose activity, negative = less viability, most hits filed as cytotoxic; 360,000 tested, 1.6% active; AID 686970, 2013;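 note: NT is the 2HG producing partner of a matched IDH1 knockdown line; 0% = DMSO-treated cells and -100% = media-only wells without cells; nearly all actives have a fitted effect of over 55% in size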
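Fibrosarcoma NT cells, 750 per well in 5% FBS RPMI, were exposed to compound for 48 hours. Viability: CellTiter-Glo luminescence.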
DT40 TDP1 CPT: qHTS for Inhibitors of human tyrosyl-DNA phosphodiesterase 1 (TDP1): qHTS in cells in presence of CPT; Potency, µM (top dose mostly 46.2 µM), for inactives: top-dose activity change, negative = growth inhibition, hits mostly inhibitors; 420,000 tested, 12% active; chicken DT40 Tdp1-/-;hTDP1 cells + 20 nM CPT, ATP luminescence, 48 h; note: nearly all actives have a fitted effect of over 55% in size
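Chicken DT40 Tdp1-/- cells complemented with human TDP1, 400 cells/well, exposed to compounds plus 20 nM camptothecin for at least 48 h at 37 C; viability read as ATP content by CellTiter-Glo luminescence.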
HT1080 IDH1KD tx: qHTS for induction of synthetic lethality in tumor cells producing 2HG: qHTS for the HT-1080-IDH1KD cell line; HT-1080 IDH1 knockdown viability, ATP luminescence, 48 h; Potency, µM (titrated, usually from 46.1 µM), for inactives: top-dose activity, negative = toxicity, usual class: cytotoxic; AID 686971, 2013; 360,000 tested, 2% active;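 note: 0% = DMSO wells and -100% = cell-free medium wells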
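Assay cells: HT-1080 with IDH1 knockdown, 750 per well, RPMI/5% FBS. Exposure: 48 h at 37 °C following 2 h pre-incubation. Read: CellTiter-Glo luminescence; fitted concentration-response, curve class assigned.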
Starred values were filed as active, the others as inactive; i = inactive; u = inconclusive; x = no result shown; [ ] = remark or other dose. Calls come from the whole dose curve; as a rule, active = well fitted curve in the direction sought with a large enough effect; inconclusive = small, poorly fitted or top-dose-only effect, or another doubt; inactive = no such curve, though single readings can be large; an effect the other way counts as inactive or inconclusive. Unless noted, % is set by controls: 0 for no effect and ±100 for the full control effect; potency is the fitted concentration of half-maximal effect.

SMILES | DT40 TDP1 no CPT | KB-V1 cytotox | KB-3-1 tox | HT1080-NT tox | DT40 TDP1 CPT | HT1080 IDH1KD tx
c1ccc(-c2csc(-n3cnnn3)n2)cc1 | -26% | i | i | -3% | -5% | -6%
COc1ccccc1CNc1nc(NCc2ccc(NC(C)=O)cc2)c2sccc2n1 | -29% | i | u | u | u | u
CN(Cc1ccc(C(F)(F)F)cc1)C(=O)C1CCC(=O)N(C2CC2)C1 (stereo not given) | -12% | i | i | -1% | 8% | 1%
O=C(NCCC1=CCCCC1)c1ccc(Br)o1 | 9.2µM* | i | i | 16% | 8.2µM* | 12%
Cc1ccc(Cl)cc1-n1ncc2c(NCCc3ccccc3)ncnc21 | 21µM* | i | i | x | 16µM* | x
COc1ccc(CN2CCCC(c3nc(-c4ccncc4)ncc3-c3ccccc3C)C2)c(OC)c1 (stereo not given) | u | x | x | x | 2.6µM* | x
CN(CC(=O)Nc1cccc(F)c1)C(=O)CSc1nc2ccccc2s1 | -26% | i | i | -1% | -12% | -2%
O=C(Nc1nncs1)c1cc(-c2ccco2)nc2ccccc12 | -24% | i | i | -1% | 0% | -1%
CC(C)(C)OC(=O)N(CCc1ccccc1)Cc1ccccc1OCc1cccc(NC(=O)C2CCCC2)c1 | u | i | i | u | 21µM* | 1%
Cc1ccc2[nH]c3nc(NN)nnc3c2c1 | u | i | i | -11% | 23µM* | -3%
CC(=O)c1ccc(NC(=O)Cn2c(=O)oc3cc(S(=O)(=O)N4CCCCC4)ccc32)cc1 | -23% | i | i | x | -16% | x
CSCc1c(C(=O)N2CCCc3ccccc32)oc2ccccc12 | u | x | x | -14% | 15µM* | -4%
O=C(Nc1cc(Sc2ccccn2)cc([N+](=O)[O-])c1)c1cccc(F)c1 | u | 13µM* | 13µM* | -25% | u | u
O=C(Nc1ccc2c(c1)CCC2)c1cnn2c1NC(c1ccco1)CC2C(F)(F)F (stereo not given) | -58% | i | i | u | 12µM* | 23µM*
C[C@@H]1CCCCO[C@H](CN(C)Cc2ccc3c(c2)OCO3)[C@H](C)CN([C@@H](C)CO)C(=O)c2cc(NC(=O)c3ccccc3)ccc2O1 | 21µM* | i | i | u | 26µM* | u
Cc1ccc(OCc2nnc(N)s2)cc1C | -14% | i | i | 8% | -1% | 6%
COc1cc(C(=O)Nc2cc(C(F)(F)F)ccc2Cl)cc(OC)c1OC | u | 21µM* | i | -2% | u | -8%
N#CC1=C(N)N(c2ccc(F)cc2)C2=C(C1c1ccc(O)cc1)S(=O)(=O)CC2 (stereo not given) | u | i | i | 0% | 21µM* | 5%
O=C(N/N=C/c1ccc(O)c2ncccc12)c1cccc(Br)c1 | 4.6µM* | u | 2.6µM* | 23µM* | 3.7µM* | 18µM*
COc1ccc2oc(C(=O)OCC(=O)N3CCN(c4ccccc4)CC3)c(C)c2c1 | u | i | i | 8% | -20% | 8%
Cc1ccc(-n2nnc(-c3nsc(NC(=O)c4ccc(C)c(C)c4)n3)c2C)cc1 | 13µM* | i | i | x | 13µM* | x
C(=N\Nc1ncnc2sc3c(c12)CCC3)/c1ccncc1 | u | 18µM* | u | u | u | u
C/C=C/C=N/NC(=O)CN(c1ccc(Br)cc1)S(=O)(=O)c1ccccc1 | -9% | i | i | 5% | 5% | 16%
COCCCNC(=O)c1sc2nc(C)c(C(=O)Nc3ccc(Cl)cc3)c(-c3ccc(Br)cc3)c2c1N | -23% | u | i | x | u | x
O=C(NC1CCCC1)C(c1cccnc1)N(C(=O)c1ccco1)c1ccc(F)cc1 (stereo not given) | u | i | i | 2% | -2% | 13%
SMILES | DT40 TDP1 no CPT | KB-V1 cytotox | KB-3-1 tox | HT1080-NT tox | DT40 TDP1 CPT | HT1080 IDH1KD tx
O=C(COC(=O)c1n[nH]c(=O)c2ccccc12)Nc1cccc(S(=O)(=O)N2CCOCC2)c1 | -1% | u | i | -1% | -10% | -3%
CCC(=O)NC1CCN(C(=S)NC)CC1 | 0% | i | i | 6% | 0% | -4%
Cc1nc2nc(C)c(CCC(=O)N3CCN(c4ccccn4)CC3)c(C)n2n1 | -20% | u | u | -3%[9.24 µM] | 0% | 5%
CCC(CC)C(=O)Nc1nc(-c2ccc3c(c2)CCN3C(=O)C2CC2)c(C)s1 | 23µM* | i | u | -18% | u | -11%
CC(NC(=O)c1ccco1)c1nc(-c2ccc(Cl)cc2)no1 (stereo not given) | 21µM* | i | i | -3% | u | -23%
COc1cc(C(=O)NC2CCN(C)CC2)ccc1Nc1ncc2c(n1)N(Cc1ccccc1)CCC(=O)N2C | 5.2µM* | u | u | 21µM* | 3.7µM* | u
CN(C)CCCN(C(=O)COc1ccc(Cl)cc1)c1nc2cc3c(cc2s1)OCO3 | 13µM* | i | i | u | 8.2µM* | u
Cc1sc(N)nc1-c1cccs1 | -8% | i | i | -9% | 0% | -9%
Cn1c2ccccc2c2ncn(CCCN3CCOCC3)c(=O)c21 | -15% | i | i | -20% | -3% | -7%
C=C1C[C@@H]2C[C@@H]2CN(S(=O)(=O)c2ccc(C)cc2)[C@@H]1COCc1ccccc1 | 8.2µM* | u | u | -26% | 8.2µM* | u
CCN(CC)C(=O)c1c(Cl)nc(C)c([N+](=O)[O-])c1C | -15% | i | i | 11% | 3% | 16%
